Source: the supplement of paper PMC13392028
The full ranking holds about 4,100 sequences; the median of “RBNS R-value (6-mer enrichment in protein-bound RNA vs input library)” is about 0.96, and the highest 2% start at about 2.4. This is one part of a sample in which the highest values are shown more often than they occur.

Tested on: PyIESI-1 RRM domain (Plasmodium yoelii PY17X_0911200 aa 795-956, GST fusion)
Assay: RBNS R-value (6-mer enrichment in protein-bound RNA vs input library) (ratio); higher = stronger binding preference; the methods of the paper give 50 / 100 / 500 nM protein instead
Protocol: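 RNA Bind-n-Seq: recombinant GST-tagged IESI-1 RRM domain was incubated at room temperature with a random 40-nt in vitro transcribed RNA library at 250, 500 or 1000 nM protein. Bound RNA was pulled down on glutathione beads and sequenced. R-value is the enrichment of each 6-mer in the bound RNA relative to the input library. Each 6-mer sits inside the random 40-mer context, not as an isolated oligo. Values are replicate 1 only.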

Sequence	RBNS R-value (protein concentration: 250 nM)	RBNS R-value (protein concentration: 500 nM)	RBNS R-value (protein concentration: 1000 nM)
GAUGAC	3.66	3.41	3.46
CUGAUU	6.33	5.69	5.82
GGAUGA	1.75	1.71	1.69
GUAAAA	0.762	0.753	0.701
GAAUGC	1.17	1.18	1.17
AGUGAU	3.53	3.36	3.56
GGAUAU	0.856	0.872	0.845
CAUUUA	0.421	0.449	0.427
CGUUUG	1.1	1.09	1.08
AAUGAU	5.76	5.22	5.56
UUUUGA	2.87	2.69	2.76
UCUUGC	1.12	1.17	1.18
AUGAAU	1.41	1.35	1.36
ACUCUC	0.893	0.906	0.906
CAUGCA	0.757	0.762	0.774
CCUGAU	4.76	4.47	4.65
UACAGC	0.713	0.73	0.722
UAUGUA	0.585	0.616	0.581
CGCAAG	0.91	0.907	0.917
GAUCUA	1.19	1.23	1.27
GUGAUC	1.68	1.71	1.81
GAUAUG	2.3	2.32	2.43
UUAUGC	0.736	0.778	0.779
AUCCCU	0.892	0.921	0.934

Sequence	RBNS R-value (protein concentration: 250 nM)	RBNS R-value (protein concentration: 500 nM)	RBNS R-value (protein concentration: 1000 nM)
GGUGAA	1	1.02	0.954
GAAUCA	0.819	0.828	0.81
CCGGUG	1.11	1.14	1.12
CCGCUA	0.743	0.757	0.758
AAUGAA	1.03	1.02	1.02
AGUGAA	0.884	0.89	0.844
UUAUGA	1.76	1.72	1.81
GGGUUU	0.955	0.992	0.97
UGAUAG	4.53	4.33	4.55
AAUUAA	0.471	0.515	0.483
AUUUGC	1.82	1.76	1.77
GUUGAU	4.02	3.81	3.96
CUUGAA	1.18	1.17	1.15
AAUUCA	0.88	0.882	0.917
CCAAAA	1.14	1.1	1.11
CAUGAU	5.84	5.36	5.72
UCGAUA	1.17	1.23	1.29
UCAGAC	0.883	0.894	0.893
GCAAGC	0.92	0.933	0.931
CAGAUU	1.53	1.52	1.61
GUGAGA	1.03	1.06	0.984
AUAAAA	0.85	0.843	0.844
GAUCGG	0.955	0.963	0.942
